From the supplement of paper PMC11732987, “Enantioselective OTUD7B fragment discovery through chemoproteomics screening and high-throughput optimisation” (Communications Chemistry, 2025)

Tests used:
Assay in all cases: log2 ratio of Biotin-Ahx-Ub-VS probe labelling (fragment/DMSO); higher = less target engagement (more negative = stronger competition), active = hit call of the paper (q ≤ 0.05, log2 ratio ≤ -1)
Conditions in all cases: compound concentration: 200 uM; treatment time: 3 h
ALG13 = biological target: T1, ALG13 (UniProt Q9NP73)
T1 sequence (whole entry): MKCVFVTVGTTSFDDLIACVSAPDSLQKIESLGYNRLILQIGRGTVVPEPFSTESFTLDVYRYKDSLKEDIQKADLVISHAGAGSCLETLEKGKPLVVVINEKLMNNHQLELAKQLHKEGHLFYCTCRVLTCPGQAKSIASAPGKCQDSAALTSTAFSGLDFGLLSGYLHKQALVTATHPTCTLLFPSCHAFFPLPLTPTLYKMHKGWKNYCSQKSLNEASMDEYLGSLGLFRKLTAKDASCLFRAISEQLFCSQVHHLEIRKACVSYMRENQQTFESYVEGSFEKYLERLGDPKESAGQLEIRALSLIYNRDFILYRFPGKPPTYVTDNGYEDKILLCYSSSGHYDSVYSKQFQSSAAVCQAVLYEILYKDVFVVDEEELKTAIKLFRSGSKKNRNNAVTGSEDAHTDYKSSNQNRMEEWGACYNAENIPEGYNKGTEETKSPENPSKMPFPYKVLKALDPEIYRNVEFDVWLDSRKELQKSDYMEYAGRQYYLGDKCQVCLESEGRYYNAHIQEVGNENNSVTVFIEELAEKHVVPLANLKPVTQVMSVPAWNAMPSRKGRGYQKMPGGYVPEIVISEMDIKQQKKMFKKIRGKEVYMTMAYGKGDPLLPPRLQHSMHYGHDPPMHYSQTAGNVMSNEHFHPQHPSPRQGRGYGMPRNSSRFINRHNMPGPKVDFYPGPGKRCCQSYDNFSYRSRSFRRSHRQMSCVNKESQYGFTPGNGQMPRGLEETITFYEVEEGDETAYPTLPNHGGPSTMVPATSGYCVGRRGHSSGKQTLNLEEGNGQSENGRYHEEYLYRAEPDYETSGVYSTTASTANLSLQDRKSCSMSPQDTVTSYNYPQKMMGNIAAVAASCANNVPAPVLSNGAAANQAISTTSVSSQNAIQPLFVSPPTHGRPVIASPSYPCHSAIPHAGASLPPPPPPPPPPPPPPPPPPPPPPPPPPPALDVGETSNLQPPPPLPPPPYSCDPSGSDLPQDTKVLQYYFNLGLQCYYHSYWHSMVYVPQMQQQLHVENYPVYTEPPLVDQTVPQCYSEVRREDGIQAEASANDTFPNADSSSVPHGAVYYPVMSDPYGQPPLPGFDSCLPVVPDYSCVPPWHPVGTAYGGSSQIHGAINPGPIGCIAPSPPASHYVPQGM
Method in brief: (§1)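 Labelling with Biotin-Ahx-Ub-VS (0.5 µM final, 1 h) followed a 3 h triplicate treatment of HEK293T lysate (495 µg per sample, Tris/CHAPS/IGEPAL buffer with protease inhibitors) with fragment at 200 µM or vehicle. Labelled DUBs were NeutrAvidin-enriched, digested with LysC and trypsin, and run by diaPASEF LC-MS/MS. The values, average log2 fragment/vehicle ratios by unpaired t-test, come from global-median-normalised Spectronaut label-free quantities. Proteins with ≥2 unique peptides were used.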

ATXN3 = ATXN3 (UniProt P54252)
Chain of ATXN3 (P54252 whole entry): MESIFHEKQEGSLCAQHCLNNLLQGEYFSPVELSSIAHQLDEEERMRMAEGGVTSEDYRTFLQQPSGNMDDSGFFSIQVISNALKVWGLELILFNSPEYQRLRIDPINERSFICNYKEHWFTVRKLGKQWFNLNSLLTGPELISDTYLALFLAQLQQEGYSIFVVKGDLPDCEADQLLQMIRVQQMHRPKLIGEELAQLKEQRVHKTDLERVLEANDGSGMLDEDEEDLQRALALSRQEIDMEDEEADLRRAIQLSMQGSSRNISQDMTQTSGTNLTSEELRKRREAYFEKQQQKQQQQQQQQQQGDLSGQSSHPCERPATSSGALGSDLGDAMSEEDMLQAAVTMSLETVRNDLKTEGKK
Method in brief: as §1

BAP1 = biological target: T2, BAP1 (UniProt Q92560)
T2 sequence (whole entry): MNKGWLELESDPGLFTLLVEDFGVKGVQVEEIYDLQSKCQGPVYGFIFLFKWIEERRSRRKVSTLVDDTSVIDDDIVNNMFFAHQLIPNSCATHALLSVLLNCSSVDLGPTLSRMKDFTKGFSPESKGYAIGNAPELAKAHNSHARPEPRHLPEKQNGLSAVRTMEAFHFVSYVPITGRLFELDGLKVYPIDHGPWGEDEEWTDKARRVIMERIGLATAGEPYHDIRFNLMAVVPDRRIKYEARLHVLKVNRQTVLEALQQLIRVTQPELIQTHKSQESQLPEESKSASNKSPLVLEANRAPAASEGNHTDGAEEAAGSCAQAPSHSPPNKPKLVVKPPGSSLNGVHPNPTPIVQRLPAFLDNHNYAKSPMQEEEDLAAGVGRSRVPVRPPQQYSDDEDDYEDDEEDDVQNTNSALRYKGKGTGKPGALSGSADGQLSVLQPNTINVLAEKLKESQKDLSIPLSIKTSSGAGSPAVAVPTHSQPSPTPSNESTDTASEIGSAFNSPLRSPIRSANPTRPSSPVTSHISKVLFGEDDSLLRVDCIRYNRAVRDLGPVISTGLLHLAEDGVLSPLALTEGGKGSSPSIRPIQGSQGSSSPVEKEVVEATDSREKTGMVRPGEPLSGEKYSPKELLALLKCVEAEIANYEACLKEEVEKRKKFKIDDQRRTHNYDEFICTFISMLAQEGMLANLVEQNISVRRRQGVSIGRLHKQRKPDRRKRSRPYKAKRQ
Method in brief: as §1

EIF3F = EIF3F (UniProt O00303)
Chain of EIF3F (O00303 whole entry): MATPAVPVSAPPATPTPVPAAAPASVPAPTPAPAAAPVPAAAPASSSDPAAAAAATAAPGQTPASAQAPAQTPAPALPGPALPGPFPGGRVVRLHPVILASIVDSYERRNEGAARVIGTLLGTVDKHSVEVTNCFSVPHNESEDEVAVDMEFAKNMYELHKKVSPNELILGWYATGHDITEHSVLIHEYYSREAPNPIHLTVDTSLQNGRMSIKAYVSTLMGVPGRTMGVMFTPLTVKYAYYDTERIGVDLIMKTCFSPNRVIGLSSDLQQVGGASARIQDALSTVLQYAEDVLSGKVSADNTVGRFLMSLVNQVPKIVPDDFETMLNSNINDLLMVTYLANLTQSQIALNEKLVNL
Method in brief: as §1

EIF3H = EIF3H (UniProt O15372)
Chain of EIF3H (O15372 whole entry): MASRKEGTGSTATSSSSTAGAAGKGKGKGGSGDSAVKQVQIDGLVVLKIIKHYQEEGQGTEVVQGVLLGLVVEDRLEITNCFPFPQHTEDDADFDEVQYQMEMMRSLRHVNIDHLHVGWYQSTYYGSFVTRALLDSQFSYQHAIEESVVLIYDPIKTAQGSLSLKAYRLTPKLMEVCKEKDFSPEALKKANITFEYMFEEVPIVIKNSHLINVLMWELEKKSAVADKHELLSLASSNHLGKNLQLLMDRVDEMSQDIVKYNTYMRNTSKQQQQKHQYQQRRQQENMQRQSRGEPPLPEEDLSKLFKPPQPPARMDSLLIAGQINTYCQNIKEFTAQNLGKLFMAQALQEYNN
Method in brief: as §1

FAM105A = biological target: T3, FAM105A (UniProt Q9NUU6)
T3 sequence (whole entry): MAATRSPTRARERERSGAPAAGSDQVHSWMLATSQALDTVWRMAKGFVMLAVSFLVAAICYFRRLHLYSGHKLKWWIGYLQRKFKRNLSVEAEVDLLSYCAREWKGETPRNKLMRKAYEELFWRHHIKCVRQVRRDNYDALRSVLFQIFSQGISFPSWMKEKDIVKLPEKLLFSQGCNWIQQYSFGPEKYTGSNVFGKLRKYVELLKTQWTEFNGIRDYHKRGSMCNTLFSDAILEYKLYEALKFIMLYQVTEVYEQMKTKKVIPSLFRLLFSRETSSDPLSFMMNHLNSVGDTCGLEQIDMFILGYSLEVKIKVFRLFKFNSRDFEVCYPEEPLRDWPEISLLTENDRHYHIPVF
Method in brief: as §1

OTUB1 = OTUB1 (UniProt Q96FW1)
Chain of OTUB1 (Q96FW1 whole entry): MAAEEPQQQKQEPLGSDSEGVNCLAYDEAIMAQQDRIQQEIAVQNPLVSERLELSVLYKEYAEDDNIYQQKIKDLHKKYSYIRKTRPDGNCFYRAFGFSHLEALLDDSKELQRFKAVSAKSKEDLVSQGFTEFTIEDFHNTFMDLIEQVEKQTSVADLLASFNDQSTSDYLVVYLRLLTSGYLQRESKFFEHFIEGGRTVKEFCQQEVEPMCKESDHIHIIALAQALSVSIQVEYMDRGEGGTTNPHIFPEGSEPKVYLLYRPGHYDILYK
Method in brief: as §1

OTUD4 = biological target: T4, OTUD4 (UniProt Q01804)
T4 sequence (whole entry): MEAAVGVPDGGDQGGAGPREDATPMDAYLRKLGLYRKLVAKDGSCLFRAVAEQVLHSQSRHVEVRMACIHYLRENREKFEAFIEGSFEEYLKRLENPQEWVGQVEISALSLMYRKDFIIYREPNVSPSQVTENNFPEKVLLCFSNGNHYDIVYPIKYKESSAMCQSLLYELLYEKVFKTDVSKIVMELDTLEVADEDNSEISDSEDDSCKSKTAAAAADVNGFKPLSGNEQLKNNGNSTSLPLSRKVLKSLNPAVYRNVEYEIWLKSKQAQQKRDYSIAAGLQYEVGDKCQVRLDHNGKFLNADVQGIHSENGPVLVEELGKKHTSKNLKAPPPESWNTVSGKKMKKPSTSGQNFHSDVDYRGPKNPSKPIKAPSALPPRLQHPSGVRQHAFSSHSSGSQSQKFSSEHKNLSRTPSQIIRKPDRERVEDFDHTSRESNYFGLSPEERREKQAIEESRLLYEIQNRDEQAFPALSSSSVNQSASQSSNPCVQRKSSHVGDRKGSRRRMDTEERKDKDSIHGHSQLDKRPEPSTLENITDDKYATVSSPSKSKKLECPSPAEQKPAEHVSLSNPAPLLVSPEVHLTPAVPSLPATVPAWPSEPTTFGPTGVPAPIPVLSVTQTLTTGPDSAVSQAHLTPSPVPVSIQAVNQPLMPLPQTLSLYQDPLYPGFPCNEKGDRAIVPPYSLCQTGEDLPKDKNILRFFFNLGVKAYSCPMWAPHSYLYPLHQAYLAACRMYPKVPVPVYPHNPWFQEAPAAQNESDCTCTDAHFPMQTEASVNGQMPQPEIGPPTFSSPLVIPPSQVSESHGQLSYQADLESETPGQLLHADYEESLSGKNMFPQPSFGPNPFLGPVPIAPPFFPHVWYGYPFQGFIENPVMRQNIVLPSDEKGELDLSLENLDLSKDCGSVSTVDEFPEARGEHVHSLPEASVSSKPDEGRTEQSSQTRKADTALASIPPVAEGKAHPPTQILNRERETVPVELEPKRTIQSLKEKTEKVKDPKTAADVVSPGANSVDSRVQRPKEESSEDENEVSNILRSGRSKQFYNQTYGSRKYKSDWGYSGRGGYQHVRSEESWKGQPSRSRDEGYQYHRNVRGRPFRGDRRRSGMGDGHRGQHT
Method in brief: as §1

OTUD5 = biological target: T5, OTUD5 (UniProt Q96G74)
T5 sequence (whole entry): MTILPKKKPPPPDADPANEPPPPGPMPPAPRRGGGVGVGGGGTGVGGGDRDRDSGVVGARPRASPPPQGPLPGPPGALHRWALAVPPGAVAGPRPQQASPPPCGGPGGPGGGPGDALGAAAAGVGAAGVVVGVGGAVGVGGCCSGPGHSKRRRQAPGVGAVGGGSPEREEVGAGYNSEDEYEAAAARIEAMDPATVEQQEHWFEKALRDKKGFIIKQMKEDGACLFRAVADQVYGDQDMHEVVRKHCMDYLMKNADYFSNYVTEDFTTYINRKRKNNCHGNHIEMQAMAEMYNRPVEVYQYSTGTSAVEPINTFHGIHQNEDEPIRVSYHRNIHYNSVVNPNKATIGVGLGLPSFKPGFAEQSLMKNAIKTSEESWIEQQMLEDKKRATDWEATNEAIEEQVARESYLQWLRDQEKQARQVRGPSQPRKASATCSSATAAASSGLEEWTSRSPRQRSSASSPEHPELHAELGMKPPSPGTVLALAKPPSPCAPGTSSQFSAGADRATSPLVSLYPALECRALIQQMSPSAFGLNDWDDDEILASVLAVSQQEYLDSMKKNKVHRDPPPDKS
Method in brief: as §1

Measured: log2 ratio of Biotin-Ahx-Ub-VS probe labelling

O=C(CCl)Nc1cc(Cl)ccc1C(=O)O
inactive: ALG13 -0.0259 | ATXN3 0.182 | BAP1 -0.0627 | EIF3F -0.053 | EIF3H -0.119 | FAM105A -0.0511 | OTUB1 0.108 | OTUD4 0.038 | OTUD5 -0.156
